Records with an inconclusive call do not appear. Activity calls are given as the source filed them. Unless noted, the call rests on the fitted dose curve; in most records, active means well fitted curve in the direction sought with a large enough effect in the repeat runs; inconclusive means weak or mixed curves; inactive means no such curve, though single readings can be large; an effect the other way counts as inactive or inconclusive.

Experiment [1] concerns the target Aryl hydrocarbon receptor (Homo sapiens) (UniProt P35869). Put plainly: qHTS assay to identify small molecule that activate the aryl hydrocarbon receptor (AhR) signaling pathway (AID 743085). Further: nearly all actives have a fitted effect of over 15% in size. Further: potency means the concentration at half of the fitted maximal effect.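 On activation: HG2L7.5c1 human HepG2 liver cells with stably integrated DRE-driven firefly reporter; series mostly up to about 70 µM.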 In short, it runs like this: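 Luminescence (ONE-Glo) from a dioxin-responsive-element luciferase reporter in HG2L7.5c1 HepG2 cells after 24 hr compound exposure at 37C; viability measured by CellTiter-Fluor fluorescence beforehand.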
Background: qHTS replaces the single test concentration by a dilution series.

Experiment [2] is described as follows: qHTS assay to identify small molecule that activate the aryl hydrocarbon receptor (AhR) signaling pathway - cell viability counter screen (AID 743086). Further: series mostly up to about 70 µM; nearly all actives have a fitted effect of over 45% in size. In short, it runs like this: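 Cytotoxicity counter screen: CellTiter-Fluor signal (30 min, 37 C) in 4000 HepG2 cells/well carrying the DRE-luciferase reporter, following 24 h compound exposure at 37 C.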
Experiment [3] has as its target Peroxisome proliferator-activated receptor gamma (Homo sapiens) (UniProt P37231). Put plainly: qHTS assay to identify small molecule agonists of the peroxisome proliferator-activated receptor gamma (PPARg) signaling pathway (AID 743094; active means well fitted activation curve with a large enough effect in the signal ratio in the repeat runs, not every such curve was filed as active; the % refers to the signal ratio; further: potency means the concentration at half of the fitted maximal effect). In short, it runs like this:
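Cells from the PPARg UAS-bla HEK293H line are plated and incubated 5 h at 37C. Compounds in DMSO are pinned in and left 17 h at 37C. LiveBLAzer B/G substrate is then added for 1 h at room temperature before fluorescence is measured.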

Experiment [4] has the same target. Put plainly: qHTS assay to identify small molecule antagonists of the peroxisome proliferator-activated receptor gamma (PPARg) signaling pathway (AID 743191; calls by dose curve; further: series mostly up to about 63 µM; nearly all actives have a fitted effect of over 30% in size). In short, it runs like this:
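Beta-lactamase reporter under UAS control in HEK293H PPARg-bla cells; compound treatment 17 h at 37C. Read-out: fluorescence intensity after 1 h room-temperature incubation with LiveBLAzer B/G FRET substrate.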

The nature of experiment [5]: qHTS assay to identify small molecule antagonists of the peroxisome proliferator-activated receptor gamma (PPARg) signaling pathway - cell viability counter screen (AID 743194). Further: nearly all actives have a fitted effect of over 55% in size. In short, it runs like this:
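Viability was measured as CellTiter-Glo luminescence in GeneBLAzer PPARg UAS-bla HEK293H cells. These cells had been exposed 17 h at 37 C to compounds together with rosiglitazone at 50 nM final, with the beta-lactamase readout taken in the same wells.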

Experiment [6] in a line: qHTS assay for small molecule agonists of the antioxidant response element (ARE) signaling pathway (AID 743202; active means well fitted activation curve with a large enough effect in the signal ratio in the repeat runs, not every such curve was filed as active; the % refers to the signal ratio). In short, it runs like this:
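Beta-lactamase reporter activity, read as fluorescence intensity, reflects ARE/Nrf2 pathway induction in HepG2 cells after 16 h compound exposure at 37 C; substrate loading was 2 h at room temperature.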

Experiment [7] can be described thus: qHTS assay for small molecule agonists of the antioxidant response element (ARE) signaling pathway - cell viability counter screen (AID 743203; calls by dose curve; further: nearly all actives have a fitted effect of over 55% in size). In short, it runs like this:
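Cytotoxicity was tested in parallel with the ARE reporter screen. ARE-bla HepG2 cells were exposed to compounds for 16 hrs, and viability was taken from CellTiter-Glo luminescence.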

Experiment [8] in a line: qHTS assay for small molecule activators of the heat shock response signaling pathway - cell viability counter screen (AID 743209). Further: nearly all actives have a fitted effect of over 50% in size. In short, it runs like this: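 Cytotoxicity counter screen run in parallel with the HSE beta-lactamase reporter, using the same wells. HeLa HSE-bla cells received compound for 5 h at 37 C; ATP-based CellTiter-Glo luminescence was measured after 30 min at room temperature.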

Experiment [9] is described as follows: qHTS assay for small molecule activators of the heat shock response signaling pathway (AID 743210; active means well fitted activation curve with a large enough effect in the signal ratio in the repeat runs, with a control signal flat, not every such curve was filed as active; the % refers to the signal ratio;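 further: HeLa cells with beta-lactamase reporter driven by heat shock elements; series mostly up to about 63 µM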). In short, it runs like this: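 Fluorescence from a cleaved B/G FRET substrate (2.5 h, room temp) reports HSE-driven beta-lactamase in HeLa cells treated 5 h at 37 C with DMSO-dissolved compounds.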
Experiment [10] in a line: qHTS assay to identify small molecule agonists of the peroxisome proliferator-activated receptor delta (PPARd) signaling pathway - cell viability counter screen (AID 743211). Further: nearly all actives have a fitted effect of over 55% in size. In short, it runs like this: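 Viability was measured as CellTiter-Glo luminescence (30 min, room temperature) in the same wells as the beta-lactamase readout. GeneBLAzer PPARd UAS-bla HEK293H cells received compound after 5 h plating and were incubated 17 h at 37 C.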

Experiment [11] has as its target Peroxisome proliferator-activated receptor delta (Homo sapiens) (UniProt Q03181). Put plainly: qHTS assay to identify small molecule agonists of the peroxisome proliferator-activated receptor delta (PPARd) signaling pathway (AID 743212; calls by dose curve). In short, it runs like this: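 Steps: seed PPARd-bla HEK293H cells; incubate 5 h, 37 C, 5% CO2; add compounds in DMSO; incubate, 37 C; add LiveBLAzer B/G FRET substrate; hold 2 h at room temperature; measure fluorescence.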

Experiment [12] can be described thus: qHTS assay to identify small molecule antagonists of the peroxisome proliferator-activated receptor delta (PPARd) signaling pathway - cell viability counter screen (AID 743213). Further: nearly all actives have a fitted effect of over 50% in size. In short, it runs like this: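 PPARd-bla HEK293H cells were treated with compounds plus agonist L165041 (300 nM final) for 17 h at 37 C. Viability was then read in the same wells by CellTiter-Glo luminescence after 30 min at room temperature.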

In experiment [13] the target is Peroxisome proliferator-activated receptor delta (Homo sapiens) (UniProt Q03181). Briefly: qHTS assay to identify small molecule antagonists of the peroxisome proliferator-activated receptor delta (PPARd) signaling pathway (AID 743215; active means well fitted inhibition curve with a large enough effect in the signal ratio in the repeat runs, not every such curve was filed as active; the % refers to the signal ratio;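 further: cells stimulated with agonist L165041 at 300 nM final during compound exposure; series mostly up to about 62 µM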). In short, it runs like this: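 Cells: HEK293H with a UAS-driven beta-lactamase reporter responsive to PPARd. Compounds were co-added with L165041 (300 nM, final) and incubated 17 h at 37 C before a 2 h room-temperature FRET substrate step and fluorescence reading.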
Peroxisome proliferator-activated receptor delta (Homo sapiens), sequence (Q03181 whole entry, looked up): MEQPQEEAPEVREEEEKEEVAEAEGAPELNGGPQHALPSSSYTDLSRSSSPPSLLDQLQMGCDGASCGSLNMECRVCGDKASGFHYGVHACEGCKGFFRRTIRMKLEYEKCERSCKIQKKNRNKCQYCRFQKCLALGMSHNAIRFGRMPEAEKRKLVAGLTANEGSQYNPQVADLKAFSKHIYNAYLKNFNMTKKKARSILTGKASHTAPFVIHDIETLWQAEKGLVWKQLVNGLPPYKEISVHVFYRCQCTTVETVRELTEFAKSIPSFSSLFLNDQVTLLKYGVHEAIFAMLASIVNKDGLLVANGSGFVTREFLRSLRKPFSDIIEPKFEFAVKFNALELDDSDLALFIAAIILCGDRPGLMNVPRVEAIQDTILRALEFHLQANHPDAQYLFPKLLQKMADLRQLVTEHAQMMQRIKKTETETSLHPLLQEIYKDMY

Experiment [14] can be described thus: qHTS assay to identify small molecule agonists of the farnesoid-X-receptor (FXR) signaling pathway - cell viability counter screen (AID 743218). Further: nearly all actives have a fitted effect of over 45% in size. In short, it runs like this: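 Cells were seeded, left 5 h at 37 C and 5% CO2, then dosed with compound in DMSO for 16 h. After the beta-lactamase FRET read, CellTiter-Glo was added and luminescence measured 30 min later.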

A short description of experiment [15]: qHTS assay to identify small molecule antagonists of the farnesoid-X-receptor (FXR) signaling pathway - cell viability counter screen (AID 743221; active means well fitted cell-killing curve with a large enough effect in the repeat runs, not every such curve was filed as active; further: nearly all actives have a fitted effect of over 50% in size). In short, it runs like this:
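Cytotoxicity counter screen run in the FXR-bla reporter wells: HEK 293T cells exposed to compound with 50 uM (final) chenodeoxycholic acid for 16 h, 37 C, then viability measured by CellTiter-Glo luminescence after 30 min, room temperature.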

In experiment [16] the target is Vitamin D3 receptor (Homo sapiens) (UniProt P11473). Put plainly: qHTS assay to identify small molecule agonists of the vitamin D receptor (VDR) signaling pathway (AID 743222; calls by dose curve). In short, it runs like this: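 Cells carrying a VDR-driven beta-lactamase reporter are seeded at 2,000 per well and rested 4 h. Compounds in DMSO are added for 16 h at 37C, and FRET substrate fluorescence is measured after 2 h at room temperature.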
Vitamin D3 receptor (Homo sapiens), sequence (P11473 whole entry, looked up): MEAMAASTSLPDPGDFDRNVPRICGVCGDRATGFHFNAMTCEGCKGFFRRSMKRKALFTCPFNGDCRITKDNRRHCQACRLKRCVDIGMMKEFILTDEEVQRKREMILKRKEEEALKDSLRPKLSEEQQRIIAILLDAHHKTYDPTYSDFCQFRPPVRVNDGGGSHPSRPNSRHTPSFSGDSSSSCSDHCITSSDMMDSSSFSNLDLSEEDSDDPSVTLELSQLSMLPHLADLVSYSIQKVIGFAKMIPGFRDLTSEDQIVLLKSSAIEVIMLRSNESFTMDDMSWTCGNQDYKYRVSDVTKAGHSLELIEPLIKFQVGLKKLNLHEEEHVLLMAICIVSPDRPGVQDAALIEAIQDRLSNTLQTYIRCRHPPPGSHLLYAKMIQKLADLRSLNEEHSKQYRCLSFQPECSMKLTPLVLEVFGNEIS

Experiment [17] has the same target. Briefly: qHTS assay to identify small molecule antagonists of the vitamin D receptor (VDR) signaling pathway (AID 743223; active means well fitted inhibition curve with a large enough effect in the signal ratio in the repeat runs, not every such curve was filed as active; the % refers to the signal ratio). In short, it runs like this: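 Antagonist mode: compound added to VDR-bla cells alongside agonist 1alpha,25-dihydroxyvitamin D3 (3 nM final), incubation 16 h at 37C. Read-out is LiveBLAzer FRET fluorescence, 2 h at room temperature.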
Experiment [18] can be described thus: qHTS assay to identify small molecule agonists of the vitamin D receptor (VDR) signaling pathway - cell viability counter screen (AID 743224). Further: series mostly up to about 63 µM; nearly all actives have a fitted effect of over 50% in size. In short, it runs like this: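 Cells: VDR-bla, 2,000/well, settled 4 h. Treatment: compounds in DMSO, 16 h, 37C/5% CO2. Readout: CellTiter-Glo luminescence after 30 min RT.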
Experiment [19] deals with Bile acid receptor (Homo sapiens) (UniProt Q96RI1). Briefly: qHTS assay to identify small molecule antagonists of the farnesoid-X-receptor (FXR) signaling pathway (AID 743217; active means well fitted inhibition curve with a large enough effect in the signal ratio in the repeat runs, not every such curve was filed as active; the % refers to the signal ratio). In short, it runs like this:
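Cells carrying a UAS-driven beta-lactamase reporter (GeneBLAzer FXR-UAS-bla HEK 293T) were plated and rested 5 h at 37 °C. Compounds in DMSO were added alongside chenodeoxycholic acid agonist at 50 uM final and left 16 h at 37 °C before FRET substrate readout.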

For experiment [20] the target is unchanged. Briefly: qHTS assay to identify small molecule agonists of the farnesoid-X-receptor (FXR) signaling pathway (AID 743220; active means well fitted activation curve with a large enough effect in the signal ratio in the repeat runs, not every such curve was filed as active; the % refers to the signal ratio). In short, it runs like this:
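FXR-UAS-bla HEK 293T cells carrying a UAS-driven beta-lactamase reporter were plated for 5 h at 37C/5% CO2, then exposed to DMSO-dissolved Tox21 10K compounds for 16 h at 37C. A LiveBLAzer B/G FRET substrate was loaded for 2 h at room temperature before fluorescence reading.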

Aryl hydrocarbon receptor (Homo sapiens), sequence (P35869 whole entry, looked up): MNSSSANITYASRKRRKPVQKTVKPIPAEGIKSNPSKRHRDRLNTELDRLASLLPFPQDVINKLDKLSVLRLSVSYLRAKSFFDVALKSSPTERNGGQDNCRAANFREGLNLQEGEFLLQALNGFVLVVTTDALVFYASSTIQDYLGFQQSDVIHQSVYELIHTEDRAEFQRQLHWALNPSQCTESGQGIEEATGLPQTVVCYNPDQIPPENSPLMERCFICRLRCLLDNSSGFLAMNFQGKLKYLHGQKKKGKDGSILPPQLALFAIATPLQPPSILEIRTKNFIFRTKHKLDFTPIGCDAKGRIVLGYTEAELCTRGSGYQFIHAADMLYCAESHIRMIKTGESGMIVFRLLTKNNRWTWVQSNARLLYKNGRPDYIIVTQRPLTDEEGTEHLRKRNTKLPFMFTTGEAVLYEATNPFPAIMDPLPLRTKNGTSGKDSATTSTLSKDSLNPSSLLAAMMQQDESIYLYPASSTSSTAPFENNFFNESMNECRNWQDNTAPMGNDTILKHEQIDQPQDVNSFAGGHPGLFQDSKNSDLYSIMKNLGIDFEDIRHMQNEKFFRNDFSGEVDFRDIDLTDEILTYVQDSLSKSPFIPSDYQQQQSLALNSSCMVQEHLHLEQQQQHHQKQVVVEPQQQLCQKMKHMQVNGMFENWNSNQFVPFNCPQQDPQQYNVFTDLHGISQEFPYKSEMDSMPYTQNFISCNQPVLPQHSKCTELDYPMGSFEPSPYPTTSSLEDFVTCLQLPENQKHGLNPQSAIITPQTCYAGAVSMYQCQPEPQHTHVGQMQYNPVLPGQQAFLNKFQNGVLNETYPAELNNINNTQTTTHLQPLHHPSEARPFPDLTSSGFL
Peroxisome proliferator-activated receptor gamma (Homo sapiens), sequence (P37231 whole entry, looked up): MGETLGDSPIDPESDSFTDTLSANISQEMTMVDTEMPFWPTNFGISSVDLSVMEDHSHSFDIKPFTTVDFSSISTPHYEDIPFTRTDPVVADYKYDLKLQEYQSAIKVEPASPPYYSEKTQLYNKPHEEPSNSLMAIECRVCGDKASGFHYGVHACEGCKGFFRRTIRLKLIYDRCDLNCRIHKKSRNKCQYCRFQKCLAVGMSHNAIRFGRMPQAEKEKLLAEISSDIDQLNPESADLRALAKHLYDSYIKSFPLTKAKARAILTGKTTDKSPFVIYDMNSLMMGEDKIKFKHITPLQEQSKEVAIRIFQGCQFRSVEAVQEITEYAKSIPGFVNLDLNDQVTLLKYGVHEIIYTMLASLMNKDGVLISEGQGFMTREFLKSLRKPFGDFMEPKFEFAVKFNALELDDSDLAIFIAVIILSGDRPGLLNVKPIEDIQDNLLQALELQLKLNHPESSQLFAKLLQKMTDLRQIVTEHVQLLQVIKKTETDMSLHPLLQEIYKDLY
Bile acid receptor (Homo sapiens), sequence (Q96RI1 whole entry, looked up): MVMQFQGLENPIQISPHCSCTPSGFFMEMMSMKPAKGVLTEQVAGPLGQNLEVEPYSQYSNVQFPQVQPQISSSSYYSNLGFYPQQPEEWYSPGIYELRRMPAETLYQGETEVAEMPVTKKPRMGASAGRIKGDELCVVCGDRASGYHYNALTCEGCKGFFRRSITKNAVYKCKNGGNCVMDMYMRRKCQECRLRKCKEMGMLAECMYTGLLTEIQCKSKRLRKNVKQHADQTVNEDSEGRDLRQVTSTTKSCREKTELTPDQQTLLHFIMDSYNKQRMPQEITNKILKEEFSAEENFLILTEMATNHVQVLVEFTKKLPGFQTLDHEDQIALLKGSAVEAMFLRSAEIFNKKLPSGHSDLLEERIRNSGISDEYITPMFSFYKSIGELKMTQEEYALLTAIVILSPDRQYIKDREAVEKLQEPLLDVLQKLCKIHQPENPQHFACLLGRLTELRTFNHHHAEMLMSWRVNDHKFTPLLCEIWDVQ

For the compound `Cc1ccc(OC(=O)c2ccccc2O)cc1`, the Potency entry in experiment [1], in [2], in experiment [3], in experiment [4], in [5] and in experiment [6] was “inactive” in each case. Moreover, the Potency entry in experiment [7], in experiment [8], in experiment [9], in experiment [10], in experiment [11] and in [12] was “inactive” each time. In addition, the Potency result in experiment [13], in experiment [14], in [15], in experiment [16] and in experiment [17] was “inactive” throughout.
Regarding `CCn1cc(C(=O)O)c(=O)c2cc(F)c(N3CCNCC3)cc21`, the Potency result in experiment [1], in [2], in [3], in experiment [4], in experiment [5] and in [6] was “inactive” throughout. Besides, the Potency result in experiment [7], in experiment [8], in [9], in experiment [10], in [11] and in [12] was “inactive” throughout. For the same compound, the Potency result in experiment [13], in experiment [14], in experiment [15] and in [18] was “inactive” each time.
With `O=C(/C=C/c1ccccc1)OCCc1ccccc1`, the Potency result in [1], in experiment [2], in [3], in experiment [4], in experiment [5] and in experiment [7] was “inactive” in each case. Besides, the Potency result in [8], in experiment [9], in [10], in experiment [12], in [15] and in experiment [18] was “inactive” each time.
In the case of `CO[C@]1(NC(=O)CSC(F)F)C(=O)N2C(C(=O)O)=C(CSc3nnnn3CCO)CO[C@H]21`, the Potency entry in experiment [1], in [2], in experiment [3], in [4], in experiment [5] and in [6] was “inactive” throughout. For the same compound, the Potency result in experiment [7], in experiment [10], in experiment [11], in experiment [12], in [13] and in experiment [14] was “inactive” each time. Further, the Potency result in experiment [15], in experiment [16], in experiment [17] and in experiment [18] was “inactive” each time.
As to `Cc1ccc(C(C)(C)O)cc1`, the Potency entry in experiment [1], in [2], in [3], in experiment [4], in [5] and in experiment [6] was “inactive” in each case. For the same compound, the Potency entry in experiment [7], in [8], in experiment [9], in experiment [10], in experiment [11] and in [12] was “inactive” each time. For the same compound, the Potency entry in experiment [13], in experiment [14], in experiment [15], in experiment [16] and in experiment [18] was “inactive” each time.
Take `C1COC1`: the Potency result in experiment [1], in [2], in experiment [3], in [4], in experiment [5] and in experiment [7] was “inactive” in each case. The Potency result in experiment [8], in experiment [9], in experiment [10], in [11], in [12] and in experiment [13] was “inactive” each time. Further, the Potency entry in experiment [19], in experiment [14], in experiment [20], in [15], in experiment [16] and in [17] was “inactive” in each case. Also, the Potency entry in [18] is “inactive”.
Consider `O=C1c2ccccc2C(=O)C1(O)O`, for which, in [1], the Potency was 61.4 µM (active). The Potency result in experiment [2], in experiment [3], in experiment [4], in experiment [5], in [6] and in experiment [8] was “inactive” throughout. Besides, the Potency entry in [10], in [12], in experiment [14], in [15], in [16] and in experiment [17] was “inactive” in each case. The Potency entry in experiment [18] was “inactive”.
In the case of `CO/N=C(/C(=O)N[C@@H]1C(=O)N2C(C(=O)O)=C(COC(N)=O)CS[C@H]12)c1ccco1`, the Potency result in experiment [1], in experiment [2], in [3], in experiment [5], in experiment [7] and in experiment [10] was “inactive” throughout. Also, the Potency entry in [11], in experiment [12], in experiment [13], in [14], in experiment [15] and in [16] was “inactive” throughout. The Potency entry in experiment [17] and in experiment [18] was “inactive” each time.
In the case of `O=C(O)CCc1nc(-c2ccccc2)c(-c2ccccc2)o1`, the Potency entry in experiment [1], in experiment [2], in [4], in [7], in experiment [8] and in experiment [9] was “inactive” throughout. Also, the Potency entry in experiment [10], in [12], in experiment [13], in experiment [14], in experiment [15] and in experiment [16] was “inactive” in each case. The Potency entry in [18] is “inactive”. Moreover, in experiment [3], the Potency is 15.1 µM (active).

The values above are taken from PubChem BioAssay (Tox21).
